Test results reported in PubChem BioAssay (NCI).
About 79,000 compounds went through this panel and 15% of them were active in at least one assay; those are over-represented in the sample as a whole. Unmarked numbers belong to inactive results. The source made the active and inactive calls. Cut-off read from the data, not from the text of the source: active = growth inhibition above about 70%; inactive = the rest.

experiment: NCI Yeast Anticancer Drug Screen. Data for the bub3 strain (AID 167); conditions: S. cerevisiae bub3 mutant strain, at 50.0 µM, stronger effect = higher value
In short: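 Whole-cell yeast assay. The mutant strain was incubated with compounds, and growth inhibition was determined by comparison with vehicle-treated cells.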

SMILES	growth inhibition
CCOC(=O)C[P+](c1ccc(C)cc1)(c1ccc(C)cc1)c1ccc(C)cc1	91% (active)
O=C(NCCl)Nc1ccccc1	67.5%
O=c1[nH]c2ccccc2c2cccc(F)c12	91.8% (active)
O=C(c1c(F)c(F)c(F)c(F)c1F)N1CCN(C(=O)c2c(F)c(F)c(F)c(F)c2F)C1=S	85.3% (active)
O=C(CNS(=O)(=O)Cc1ccccc1)NCC(=O)NNc1ccccc1	20.1%
CC1(C)C(=O)N(CCCCCCN2C(=O)C(C)(C)c3ccccc32)c2ccccc21	73.2% (active)
CC(=O)Nc1cccc2c1ccc1ccc3ccccc3c12	5.75%
COc1ccc(-c2noc(=O)c3ccccc23)cc1	9.65%
c1ccc([B-](c2ccccc2)(c2ccccc2)c2ccccc2)cc1	93.3% (active)
CCc1cccc(C)c1N1C(=O)C(=O)C(c2nc3ccccc3o2)/C(=N\NS(=O)(=O)c2ccc(C)cc2)C1=O (centres undefined)	6.6%
Cc1ccc(-[n+]2cc([O-])on2)cc1	15.6%
CCOC(=O)C(Cc1cn(S(=O)(=O)c2ccccc2)c2ccccc12)(NC(C)=O)C(=O)OCC	67.7%
CC(=O)N1C=C2CCC3c4ccccc4NC3C2CC1 (centres undefined)	-4.6%
O=c1cccccc1[O-].O=c1cccccc1[O-].O=c1cccccc1[O-].[Ce+3]	91.2% (active)
CC(=O)OC(C#N)CC(C)(C)/[N+]([O-])=[N+](\[O-])C(C)(C)CC(C#N)OC(C)=O (centres undefined)	68.1%
O=C(O)C1(Cc2ccc3c(c2)CCC3)Cc2cc3c(cc2C1)CCC3	82.2% (active)
COC(=O)C12OCC34C(CC5C(C)C6=CC(=O)OC6=CC5(C)C3C(O)C1O)OC(=O)C(OC(C)=O)C24 (centres undefined)	92.5% (active)
O=S(=O)(c1cc(Cl)ccc1Cl)N1CCc2ccccc2C1	5%
CSC(=S)n1nc(-c2cccs2)c(N=Nc2ccc(Cl)cc2)c1C(F)(F)F	75.3% (active)
O=[N+]([O-])C1=Cc2ccccc2S(=O)(=O)CC1	90.5% (active)

SMILES	growth inhibition
COc1ccc(/C=N/n2c(C)nc3c(sc(=S)n3-c3ccccc3)c2=O)cc1	47.4%
Fc1ccc(NC(=S)SCc2ccccc2)cc1F	89.8% (active)
O=[N+]([O-])c1cccc2c1[nH]c1c(-c3ccccc3)nccc12	40%
CCOC(=O)CC(=O)/C=C/c1ccncc1	-9.3%
c1ccc([P+](c2ccccc2)(c2ccccc2)C2CCCC2)cc1	95.5% (active)
COc1cc(Cc2n[nH]c(=S)n2-c2ccccc2)c(S(N)(=O)=O)cc1OC	0.15%
CCCCCN(CCCCC)CCNc1ccc(C)c2sc3ccccc3c(=O)c12	96.8% (active)
COC(=O)[C@@]12OC[C@]34[C@H]([C@@H](O)[C@@H]1O)[C@@]1(C)CC(=O)C(O)=C(C)[C@@H]1C[C@H]3OC(=O)[C@H](OC(=O)C(Cc1ccccc1)NC(=O)OC(C)(C)C)[C@@H]24 (some centres undefined)	83.3% (active)
CC(=O)Nc1ccc(C(=O)C(C)Br)cc1 (centres undefined)	66.1%
COc1ccc2c(c1)[n+]([O-])c(C(N)=O)c(N)[n+]2[O-]	98.4% (active)
Cc1c2c(c(C)c3c4c(oc13)CCCC4)C=NCC2	50.2%
CC1C(C(=O)O)CC([N+](=O)[O-])C(Cl)C1[N+](=O)[O-] (centres undefined)	74.7% (active)
CCN(CC)c1ccc(N=C2C=C(C(=O)Nc3cccc(Cl)c3)C(=O)c3ccccc32)c(C)c1	-4.35%
C[N+](C)(C)CCN(Cc1cccs1)c1ccccn1	-4.2%
O=C(c1ccccc1)c1c(CO[N+](=O)[O-])n([O-])c2ccccc2[n+]1=O	97.7% (active)
CCC[C@H]1[C@H](CCC)[C@@]2(OC(=O)C3=C2CCC=C3)[C@]12OC(=O)C1=C2CCC=C1	89% (active)
O=C(CC(=O)c1ccccc1NC1=Cc2ccccc2C(=O)C1=O)C(=O)NC1=C(Cl)C(=O)c2ccccc2C1=O	84.9% (active)
C=CC[P+](CC[P+](CC=C)(c1ccccc1)c1ccccc1)(c1ccccc1)c1ccccc1	6.8%
NCC1CCNCC1	3.9%
